Inconclusive results are not listed. Where a call stands in place of a potency, no number is given. Calls of active or inactive are those of the source. Calls follow the shape of the full dose curve.

The nature of the assay: p53 small molecule agonists, cell-based qHTS assay: qHTS cell viability counter screen (AID 1963581). Also: nearly all actives have a fitted effect of over 45% in size. The settings on record: p53RE-bla HCT-116 viability, ATP luminescence, 16 h; series mostly up to 66 µM; activity change, negative = cytotoxicity: at the top concentration. The method, boiled down: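 Cytotoxicity read-out: ATP-based luminescence (CellTiter-Glo, 30 min RT) measured in the same wells as the p53 reporter assay, HCT-116 p53RE-bla cells, 16 h compound exposure at 37 C.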
Take `CCCCCCCCCCCC[N+](C)(C)C`: the Potency result was “inactive”.
Still for that read-out and setting: then `O=C1CCCCCCCCCCC1`, with “inactive”; and `CC(=O)[C@H]1CC[C@H]2[C@@H]3CC=C4C[C@@H](O)CC[C@]4(C)[C@H]3CC[C@]12C`, with “inactive”; and `O=C1O[C@H](CO)[C@@H](O)[C@H](O)[C@H]1O`, with “inactive”.
The same measure, in the same setting: the entry for `Brc1nc2ccccc2s1` is “inactive”; for `Oc1ccc2ccccc2c1N=Nc1ccccc1` it is “inactive”; for `Nc1cc([N+](=O)[O-])ccc1C(=O)O` it is “inactive”.
In the case of `CCCCCCCCCCCCCC[N+](C)(C)Cc1ccccc1`, the Potency entry is “inactive”.
Still for that read-out and setting: the entry for `CCCCCCCCOc1ccc(C(=O)c2ccccc2)c(O)c1` is “inactive”; for `Clc1ccc(Cl)c(Cl)c1Cl` it is “inactive”.
Turning to `COc1ccc(C(Cl)=C(c2ccc(OC)cc2)c2ccc(OC)cc2)cc1`, the Potency result is “inactive”.
Turning to `CCCCC1(COC(=O)CCC(=O)O)C(=O)N(c2ccccc2)N(c2ccccc2)C1=O`, the Potency entry was “inactive”.
As to `CN(C)CCCN`, the Potency result is “inactive”.
On to `C=C(C)C(=O)O[C@H]1C[C@@H]2CC[C@@]1(C)C2(C)C`, for which the Potency result is “inactive”.
Take `C=CCOC(=O)c1ccccc1C(=O)OCC=C`: the Potency result was “inactive”.
Same read-out and setting: then `CC(=O)c1ccc(S(=O)(=O)NC(=O)NC2CCCCC2)cc1`, with “inactive”; and `CCC(O)OC(O)CC` (stereo not given), with “inactive”.
For the compound `COCCOC(=O)c1ccccc1C(=O)OCCOC`, the Potency result was “inactive”.
Take `CC(C)CC(=O)CC(C)CC(C)C` (stereo not given): the Potency entry was “inactive”.
As for `O=c1n(CC2CO2)c(=O)n(CC2CO2)c(=O)n1CC1CO1` (stereo not given), the Potency result is “inactive”.
On the same count and under the same terms, then `O=C(/C=C/C=C/c1ccc2c(c1)OCO2)N1CCCCC1`, with “inactive”.
`Cc1cc(Cc2ccc(N)c(C)c2)ccc1N`: the “activity change, negative = cytotoxicity” value is 0.488% (inactive).
Regarding `CCC[C@H](N[C@@H](C)C(=O)N1[C@H](C(=O)O)C[C@@H]2CCCC[C@@H]21)C(=O)OCC`, the Potency result is “inactive”.
Same read-out and setting: then `c1ccc2c(c1)Cc1ccccc1-2`, with “inactive”; and `CCCOC(=O)NCCCN(C)C`, with “inactive”; and `CCCCOC(=O)CC(CC(=O)OCCCC)(OC(C)=O)C(=O)OCCCC`, with “inactive”.
`C=CC[N+](C)(C)CC=C`: the Potency entry was “inactive”.
Regarding `CC(O)COCC(C)O` (stereo not given), the “activity change, negative = cytotoxicity” value is -12.4% (inactive).
As to `CCCCC/C=C\C/C=C\CCCCCCCC(=O)OC`, the Potency entry was “inactive”.
Consider `Nc1ncnc2nc[nH]c12`, for which the Potency result is “inactive”.
On the same count and under the same terms, the entry for `Cc1ccc(N)c(S(=O)(=O)O)c1` is “inactive”.
On to `NCCOCCO`, for which the Potency entry is “inactive”.
For `CC(=O)Oc1ccc(C)cc1`, the Potency result is “inactive”.
As for `O=S1(=O)CCCO1`, the Potency result is “inactive”.
The same measure, in the same setting: then `C=C(C)C(=O)OCC(CC)(COC(=O)C(=C)C)COC(=O)C(=C)C`, with “inactive”; and `O=[N+]([O-])c1cccc(Cl)c1`, with “inactive”; and `CCOCC(=O)O`, with “inactive”.
On the same count and under the same terms, then `C=CCc1ccc(OC)c(OC)c1`, with “inactive”.
Same read-out and setting: then `Clc1ccccn1`, with “inactive”; and `Cc1cccc([N+](=O)[O-])c1C`, with “inactive”.

These data come from PubChem BioAssay (Tox21).
